PAFAH1B2 inh: PAFAH1B2 (human) inhibition; actives 1.2% (n = 340,000); inhibition, % at 3.39 µM; recombinant PAFAH1B2, FP-rhodamine activity probe, fluorescence polarization; P68402;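 active = inhibition above the mean of all tested compounds plus 3 SD, cut at about 24% in these data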;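 note: 0% = enzyme with DMSO and 100% = wells lacking PAFAH1B2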
PAFAH1B3 inh: blocks human PAF acetylhydrolase 1B catalytic subunit 3; Q15102; recombinant PAFAH1B3, FP-rhodamine probe, fluorescence polarization; inhibition, % at 3.39 µM; actives 0.28% (n = 340,000); AID 492972;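 active = inhibition above the screen-wide average of all tested compounds plus 3 SD, cut at about 25% in these data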;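 note: 0% = enzyme with DMSO only and 100% = wells lacking PAFAH1B3 protein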
PAFAH2 inh: inhibitors of human PAFAH2; Q99487; recombinant PAFAH2, FP-rhodamine activity probe, fluorescence polarization; inhibition, % at 3.39 µM; actives 0.99% (n = 340,000);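 active = inhibition above the mean over all tested compounds plus 3 SD, cut at about 30% in these data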;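 note: inhibitors block probe labeling of enzyme so polarization drops; 0% = enzyme with DMSO and 100% = wells lacking PAFAH2 protein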
PfM18AAP inh: blocks P. falciparum M18 aspartyl aminopeptidase; inhibition, % at 7.35 µM; recombinant PfM18AAP, H-Glu-NHMec fluorogenic cleavage; AID 1822; actives 1.2% (n = 290,000);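 active = inhibition above the campaign mean inhibition over all tested compounds plus 3 SD, cut at about 28% in these data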;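 note: 0% = plate median of test compound wells and 100% = 2 mM ZnCl2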
pPAFAH inh: inhibitors of human plasma PAF acetylhydrolase (pPAFAH). Q13093. recombinant pPAFAH, FP-rhodamine probe fluorescence polarization. inhibition, % at 3.39 µM. actives 1.5% (n = 330,000). AID 463082;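 active = inhibition above the mean inhibition across the screen plus 3 SD, cut at about 25% in these data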;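 note: inhibitors block binding of the rhodamine activity-based probe so polarization drops; 0% = enzyme with DMSO and 100% = wells lacking pPAFAH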
DSG3 Ab inh: blocks pemphigus antibody binding to human desmoglein-3 | P32926 | DSG3-coupled beads, scFv-anti-DSG3-GFP binding, flow cytometry; stronger effect = lower value | binding (percent of control), % at 10 µM | actives 0.48% (n = 310,000) | AID 588358;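 active = binding more than 3 SD below its plate's average and above zero; inconclusive = below that plate limit but binding exactly zero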;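 note: hits lower antibody fragment binding to DSG3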
Target sequence (P32926 whole entry, looked up, the tested form may be a part): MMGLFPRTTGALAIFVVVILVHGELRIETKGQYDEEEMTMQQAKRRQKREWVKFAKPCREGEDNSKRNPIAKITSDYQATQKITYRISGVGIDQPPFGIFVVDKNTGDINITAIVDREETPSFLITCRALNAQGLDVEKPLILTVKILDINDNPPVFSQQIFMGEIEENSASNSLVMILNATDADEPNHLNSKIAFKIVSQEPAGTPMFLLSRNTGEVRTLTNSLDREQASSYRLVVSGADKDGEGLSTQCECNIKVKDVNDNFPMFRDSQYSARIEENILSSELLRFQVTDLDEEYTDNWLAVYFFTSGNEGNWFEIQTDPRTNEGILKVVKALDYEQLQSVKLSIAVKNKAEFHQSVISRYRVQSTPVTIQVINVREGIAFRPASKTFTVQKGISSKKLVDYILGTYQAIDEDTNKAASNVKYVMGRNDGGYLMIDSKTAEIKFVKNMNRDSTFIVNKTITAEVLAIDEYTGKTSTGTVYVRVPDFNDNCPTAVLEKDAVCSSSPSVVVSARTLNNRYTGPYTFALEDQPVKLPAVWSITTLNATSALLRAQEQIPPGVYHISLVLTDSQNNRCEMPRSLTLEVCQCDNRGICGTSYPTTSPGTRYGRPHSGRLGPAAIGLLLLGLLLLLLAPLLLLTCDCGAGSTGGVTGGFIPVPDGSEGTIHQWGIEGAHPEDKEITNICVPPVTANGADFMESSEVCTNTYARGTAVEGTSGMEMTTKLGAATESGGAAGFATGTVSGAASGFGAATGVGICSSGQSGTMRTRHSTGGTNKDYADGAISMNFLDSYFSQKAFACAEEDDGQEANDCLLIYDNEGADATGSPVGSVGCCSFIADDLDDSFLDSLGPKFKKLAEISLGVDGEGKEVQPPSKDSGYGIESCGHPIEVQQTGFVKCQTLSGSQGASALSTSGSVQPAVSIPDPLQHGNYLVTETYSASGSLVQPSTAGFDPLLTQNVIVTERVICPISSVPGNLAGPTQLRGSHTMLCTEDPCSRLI
PAFAH2 confirm: confirmation of human PAFAH2 inhibitors; shares compounds with PAFAH2 inh; AID 493030; inhibition, % at 3.39 µM; actives 65% (n = 2,300); recombinant PAFAH2, FP-rhodamine activity probe, fluorescence polarization;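 active = mean inhibition over three repeats above a set limit taken from the earlier primary screen, cut at about 30% in these data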;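 note: inhibitor blocks binding of rhodamine activity probe so polarization falls; 0% = enzyme with DMSO and 100% = wells lacking PAFAH2 protein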
An asterisk follows results filed as active; ? = inconclusive; . = no result shown. The list is not random: actives were taken first. Their share in the collection is about 3.8%.

SMILES	PAFAH1B2 inh	PAFAH1B3 inh	PAFAH2 inh	PfM18AAP inh	pPAFAH inh	DSG3 Ab inh	PAFAH2 confirm
O=C(COC(=O)CC1CCCC1)Nc1cccc(F)c1	-4	-1	81*	.	21	99	81*
COc1ccc(-n2c(C)cc(C(=O)Cn3nc(C(=O)O)c4ccccc4c3=O)c2C)cc1	7	6	-3	-1	-1	105	.
O=c1cc(-c2ccccc2)nc2cc(-c3ccc(F)cc3)[nH]n12	20	10	64*	.	8	104	0
COc1ccc(CCn2c(NN=C(C)C)nc3c2c(=O)[nH]c(=O)n3C)cc1	0	12	-2	8	8	104	.
Cc1ccc(S(=O)(=O)Nc2cccc(/C=C/C(=O)O)c2)cc1	15	3	-9	-5	-1	.	.
C=CCOc1ccc(/C=C/C(=O)OCC(=O)NCC2CCCCC2)cc1	-1	2	68*	.	8	101	66*
Cc1ccccc1-c1nc2sc(C)c(C)c2c(=O)o1	-3	4	68*	2	0	112	54*
NC(=O)c1ccsc1NC(=O)CN1C(=O)NC2(CCCCC2)C1=O	-1	8	-5	.	2	.	.
CCCn1c(C)cc(/C=C(\C#N)C(=O)OCC(=O)Nc2cccc(S(N)(=O)=O)c2)c1C	-2	-3	34*	.	8	88	26
CSCCC(NC(=O)c1ccc([N+](=O)[O-])cc1Cl)C(=O)OCC(=O)NC1CCCC(C)C1C (configuration not stated)	8	-1	33*	-10	5	101	21
C[C@H](CO)N1C[C@H](C)[C@@H](CN(C)S(=O)(=O)c2cccs2)Oc2ccc(NC(=O)Nc3ccc4c(c3)OCO4)cc2C1=O	15	16	13	.	18	.	.
Cc1cc(C(=O)OCC(=O)NC(C)c2ccc(F)cc2)c(C)o1 (configuration not stated)	4	1	48*	.	-8	99	34*
COc1ccc(C(=O)OCC(=O)Nc2cccc(S(=O)(=O)N3CCCCCC3)c2)cc1[N+](=O)[O-]	-4	-2	38*	.	.	112	26
CSc1ccc(S(=O)(=O)NCC(=O)OCC(=O)NCc2cccs2)cc1[N+](=O)[O-]	-2	1	7	.	9	103	.
Cc1ccc(C(=O)O/N=C(/c2nonc2N)N(C)C)cc1	0	8	51*	-13	21	.	41*
O=C(COC(=O)/C=C/c1cccc(Cl)c1)NC1CCCC1	-1	9	74*	.	8	103	66*
N#Cc1ccc(CN2CCN(C(=O)CC(NC(=O)c3ccccc3)c3ccccc3)CC2)cc1 (configuration not stated)	16	2	3	7	3	92	.
O=C(CSc1ccccc1F)NCC(c1ccco1)N1CCCCC1 (configuration not stated)	.	.	.	.	.	102	.
N/C(=N\OC(=O)c1ccccc1Cl)c1cccc([N+](=O)[O-])c1	6	2	2	-2	0	117	.
Cn1c(CCNS(=O)(=O)c2ccccc2)nnc1SCc1cccnc1	3	6	4	-5	1	94	.
COc1cc(/C=C/C(=O)OCC(=O)N2CCCc3ccccc32)ccc1O	2	6	51*	.	5	98	41*
Cc1ccc(C(=O)O/N=C/C2=C(Cl)c3ccccc3CC2)cc1	4	3	38*	1	1	106	70*
CN(C)c1cccc(NC(=O)CCc2ccccc2)c1	1	8	-4	-10	8	130	.
Cc1oc2c(c1C(=O)NC(Cc1c[nH]c3ccccc13)C(=O)O)CCCC2 (configuration not stated)	4	4	39*	1	8	104	15
Cc1c(CCC(=O)O)c(=O)oc2c(C)c3occ(-c4ccc(Br)cc4)c3cc12	5	7	11	-3	.	115	.
SMILES	PAFAH1B2 inh	PAFAH1B3 inh	PAFAH2 inh	PfM18AAP inh	pPAFAH inh	DSG3 Ab inh	PAFAH2 confirm
C=CCn1c(N2CCN(c3ccc(OC)cc3)CC2)nc2c1c(=O)n(C)c(=O)n2C	5	4	1	-10	-1	107	.
Cc1cscc(C)c1=S	.	.	.	.	.	100	.
CCOC(=O)C1CC2=C(CCCC2=O)NC1=O (configuration not stated)	3	7	32*	.	.	100	22
Cc1noc(C)c1S(=O)(=O)N(C)C[C@@H]1OCc2cnnn2CCCC(=O)N([C@@H](C)CO)C[C@H]1C	.	.	.	.	.	102	.
O=C(COC(=O)C1CCCCC1)Nc1cccc(Br)c1	-2	4	77*	.	7	.	71*
CC(C)NCC(O)c1ccc2ccccc2c1 (configuration not stated)	9	1	-7	.	1	104	.
COc1ccc(/C=C/C(=O)OCC(=O)NC2CC2)c(OC)c1	1	10	83*	.	4	97	79*
COCCNC(=S)Nc1ccc([N+](=O)[O-])cc1C	4	0	-7	6	1	99	.
N#CN=CN1CC=C(c2ccc(Cl)cc2)CC1	.	.	.	.	.	107	.
Cc1cc(NS(=O)(=O)c2ccc(Nc3nc(-c4sc(C)nc4C)cs3)cc2)no1	.	.	.	0	.	.	.
COc1ccc(NS(=O)(=O)c2cc([N+](=O)[O-])ccc2NN=Cc2ccccc2OCC(=O)O)cc1	8	14	49*	.	21	101	22
O=C(c1ccc(CS(=O)Cc2ccc(Cl)cc2)o1)N1CCN(C2CCCCC2)CC1 (configuration not stated)	.	.	.	.	.	99	.
CCCn1c(N)c(C(=O)CSc2ncn[nH]2)c(=O)n(C)c1=O	2	4	1	.	-1	102	.
CCCCCCOC(=O)c1ccc(OC(=O)c2cccnc2)cc1	7	-4	41*	3	9	98	32*
O=C(COC(=O)c1ccc(O)cc1)NC(c1ccccc1)c1ccccc1	10	1	46*	.	17	122	36*
CN(/N=C/c1cc(Br)cc(Br)c1O)c1ccccc1	0	2	-3	14	6	98	.
NNC(=O)c1ccc(CN2C(=O)c3cccc4cccc2c34)cc1	2	-2	-8	-14	-10	100	.
O=c1[nH]nc(CNc2ccc(C(F)(F)F)cc2)c2ccccc12	1	-1	50*	-3	3	87	34*
O=C(c1ccc(Oc2ccc([N+](=O)[O-])cc2Cl)cc1)N1CCCC1	2	-3	40*	4	14	113	30*
